In all, about 350,000 compounds went through this assay and about 1,100 (0.31%) were called active. What follows is part of a selection rich in actives, with near analogues and random picks from the rest. Unmarked numbers belong to inactive results. Cut-off read from the data, not from the text of the source: active = activation above about 50%; inactive = the rest.
Biological target: Endoribonuclease toxin MazF (Escherichia coli (strain K12)) (UniProt P0AE70)
Assay: activators of E. coli MazEF toxin-antitoxin RNase, primary screen, biochemical, fluorescence, uHTS (AID 504720)
Conditions: FAM/BHQ RNA-DNA oligo cleavage fluorescence, 5 h, at 20 µM, hits give high values

Chain of Endoribonuclease toxin MazF (Escherichia coli (strain K12)) (P0AE70 whole entry, looked up): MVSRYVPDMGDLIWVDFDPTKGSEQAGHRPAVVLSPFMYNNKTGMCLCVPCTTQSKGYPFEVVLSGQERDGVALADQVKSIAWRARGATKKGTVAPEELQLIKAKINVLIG

Compound	activation
CN(C)CCNC(=O)C(C(=O)c1ccccc1)n1ccccc1=O (centres undefined)	5.66%
Cc1nc(NCc2ccccc2)c(C(N)=O)c2c1COC(C)(C)C2	-2.87%
CC(C)c1nc(SCC(=O)Nc2cccc(C(=O)O)c2)c2c3c(sc2n1)CCCC3	3.75%
COC(C/C=C/C(=O)[C@@H](C)OCc1ccccc1)OC	-1.24%
Cc1nnc2n1N=C(c1ccc3c(c1)NC(=O)CO3)CS2	-1.68%
CCC(=O)CC(c1ccc([N+](=O)[O-])cc1)c1c(O)c2ccccc2oc1=O (centres undefined)	1%
CCc1ccc2nc(Nc3ncc(C(C)=O)c(C)n3)nc(C)c2c1	-3.52%
CCOc1ccc(N2C(=O)CN(c3cccc4ccccc34)C2=S)cc1	1.98%
COCCn1c(=NC(=O)c2ccccc2[N+](=O)[O-])sc2cc(S(C)(=O)=O)ccc21	15.4%
Cn1cccc1/C=C1\SC(=S)N(NC(=O)c2ccc(Cl)cc2)C1=O	140% (active)
CCO/C=C1\C(=O)N(c2ccc(OCC)cc2)C(=O)c2ccccc21	5.56%
Cc1ccc(C(=O)O)cc1N1C(=O)CCCC1=O	4.24%
CCCn1c(=O)c2c(C(F)(F)F)cc(-c3cccs3)nc2n(CCC)c1=O	11.8%
CN(CCNC(=O)c1cc2c(-c3ccccc3F)nn(C)c2s1)C1CCCCC1	18.1%
CC[C@@H]1Cc2cc(O)ccc2C2=C1c1ccc(O)cc1C[C@H]2CC	84.7% (active)
COCCNC(=O)C(c1ccc(O)cc1)N(C(=O)CCC(=O)Nc1nccs1)c1ccc(C)cc1 (centres undefined)	8.66%
O=c1oc2ccccc2cc1-c1csc(Nc2ccc(O)cc2)n1	78.3% (active)
OCC[C@H]1C[C@H](O)[C@@H](O)[C@]2(CCc3ccccc3O2)O1	2.25%
CN(C)c1ccc(/C=C2\NC(=S)N(Cc3ccccc3)C2=O)cc1	56.4% (active)
COc1cc(OC)cc(-c2c(C#Cc3ccsc3)c3cc(-c4ccc(OC)cc4F)ccc3n2C)c1	-17.7%
CC(=O)c1sc(NC(=O)C2=NN(c3ccccc3)C(=O)CC2)nc1C	0.238%
COc1ccc(CCNC(=O)CSc2nc(C)nc3c2oc2ccccc23)cc1OC	6.58%
CCOc1ccc(C(C(=O)NCCOC)N(CCOC)C(=O)CCC(=O)Nc2ccccn2)cc1 (centres undefined)	-1.66%
CN(c1ccccc1)c1ccc([N+](=O)[O-])c2nonc12	72.5% (active)

Compound	activation
COCCN(CCOC)S(=O)(=O)NC[C@H]1O[C@@H](n2cnc3c(N)ncnc32)[C@H](O)[C@@H]1O	5.68%
O=C(NC(=S)Nc1cc(C(F)(F)F)ccc1N1CCOCC1)c1ccc(-c2cccc(Cl)c2)o1	-2.26%
CC(C)NC(=O)C(=O)NCCCOC(C)C	15.5%
COc1ccc(N=Nc2c(-c3ccc(OC)cc3)[nH]oc2=O)cc1	61.5% (active)
CC1CC(C)CN(S(=O)(=O)c2cccc(C(=O)N3C(=O)c4cccc(N)c4C3=O)c2)C1 (centres undefined)	3.79%
COC(=O)Cn1c(=NC(=O)CSCC(=O)Nc2cc(C)on2)sc2ccccc21	5.86%
CCOC(=O)N1CCN(C(=O)CN(C2CCCCC2)S(C)(=O)=O)CC1	-5%
O=c1c2ccccc2nc(/C=C/c2ccco2)n1-c1ccccc1O	-0.876%
COc1ccc(N=Cc2c(O)n(C)c(=O)[nH]c2=O)cc1	-3.16%
Cc1noc(NS(=O)(=O)c2ccc(N3CC(O)=C(c4ccccc4)C3=N)cc2)c1C	-0.03%
CC(=O)c1sc(NC(=O)c2cccc3ccccc23)nc1C	63.5% (active)
Nc1c(C(=O)c2cccs2)sc2nsc(SCCN3CCCCC3)c12	790% (active)
CN(CC(=O)Nc1ccc(F)c(F)c1F)C(=O)Cn1cnc2c1c(=O)n(C)c(=O)n2C	3.59%
CCCCN1C(=O)/C(=C/C=C2/C=Cc3ccccc3N2CC)SC1=S	18.5%
Cc1nc(Nc2ccc3c(c2)OCCO3)c2nnn(Cc3ccccc3Cl)c2n1	-3.74%
O=C(Nc1ccc2oc(-c3ccccc3F)nc2c1)c1ccco1	1.3%
O=C(NCC12CC3CC(C1)CC(CNC(=O)N1CCCC1)(C3)C2)N1CCCC1	-3.78%
COc1ccc(C)cc1N(C)C(=O)c1coc(=O)c2ccccc12	4.28%
COc1cc(/C=N/NC(=O)c2cccnc2)ccc1OC(=O)c1cccc(Br)c1	8.67%
Cc1ccc(S(=O)(=O)N2CCN(C(=O)CSc3cc(C)ccc3C)CC2)c(C)c1	-11.9%
COC(=O)c1c(-c2ccsc2)oc2ccc(-c3cc(OC)c(OC)c(OC)c3)cc12	1.83%
Cc1nc([N+](=O)[O-])cn1CC(=O)Nc1ccc(Cl)cc1	7.49%
Cc1ccnc(N2CCN(C(=O)CSc3nc4ccccc4nc3N3CCCCC3)CC2)c1	-5.31%
COCCNc1nc(-c2ccccc2)nc2c1oc1ccccc12	10.6%

Compound	activation
COc1ccc(N(C(=O)c2snc(C(N)=O)c2N)C(C(=O)NC2CCCC2)c2ccc(C)o2)c(OC)c1 (centres undefined)	146% (active)
CCOCCCNC(=O)C(NC(=O)c1ccccc1O)c1ccccc1 (centres undefined)	-12.8%
COc1cc(C(c2c(O)c3ccccc3oc2=O)c2c(C)n(C)n(-c3ccccc3)c2=O)ccc1O (centres undefined)	0.237%
O=C(COc1ccc(S(=O)(=O)N2CCCCC2)cc1)NCc1ccccn1	9.35%
COc1ccc(C(C(=O)NC2CCCCC2)N(C(=O)c2snc(C(N)=O)c2N)c2ccccc2OC)cc1 (centres undefined)	6.68%
Cc1scc(C(=O)NNC(=S)NCc2ccccc2)c1C	51.1% (active)
CCOc1ccc(/C=C/C(=O)OCC(=O)c2ccccc2OC)cc1OC	-8.54%
CN1OC[C@@H]2CN[C@H](c3ccc(-c4ccccc4)cc3)C[C@@H]21	8.87%
O=S(=O)(c1cnccc1N1CCN(/N=C/c2ccc(Br)cc2)CC1)N1CCCCC1	-7.86%
O=C(CN1CCN(c2ccc(O)cc2)CC1)Nc1ccc(-c2ccccc2)cc1	111% (active)
COc1cccc2c1OCC(CN1CCN(C3CCCCC3)C(CCO)C1)=C2 (centres undefined)	0.264%
O=C(Cc1ccccc1)Nc1ccc(NC(=O)c2cccnc2)cc1	-0.44%
Cc1ccc(N=Cc2c(O)n(-c3nccs3)c(=O)c3ccccc23)c(C)c1	1250% (active)
C/C(CC(=O)NCc1ccc(Cl)cc1)=N\NC(=O)COc1ccc(C)cc1Br	-5.14%
O=C(CN1CCN(Cc2ccc(F)cc2Cl)C1=O)NCc1cccs1	2.52%
CC(C)c1ccc(NC2CCCN(C(=O)c3ccncc3)C2)cc1 (centres undefined)	5.6%
CCCNC(=O)c1onc(CSc2ccc(F)cc2)c1C(=O)NC(C)C	1.76%
CCCCn1c(N)c(N(CC(C)C)C(=O)c2ccc(-n3c(C)ccc3C)cc2)c(=O)[nH]c1=O	-0.38%
COc1ccc(S(=O)(=O)N2CCOC23CCN(S(=O)(=O)c2ccc([N+](=O)[O-])cc2)CC3)cc1	5.08%
CCCCN=C1C([N+](=O)[O-])=CC=C2C1=NC1(CCCCC1)N2O	8.1%
NC(CSC(c1ccccc1)(c1ccccc1)c1ccc(-c2ccccc2)cc1)C(=O)O (centres undefined)	-7.6%
O=C(c1ccc(Cl)cc1)N1N=C(c2ccccn2)CC1(O)C(F)(F)F (centres undefined)	7.8%
CCNC(=O)NC(=O)C(C)OC(=O)C1CCN(S(=O)(=O)c2ccccc2F)CC1 (centres undefined)	5.47%
CCOc1ccc(N2C(=O)Nc3ccccc3C2(O)C(=O)NCc2ccco2)cc1 (centres undefined)	-28.4%

Compound	activation
c1ccc(-c2cn3c(n2)CCc2ccc4cccnc4c2-3)cc1	4.41%
COc1cc(Cl)c(C)cc1NC(=O)COC(=O)c1cc(SC)ccc1Cl	-5.68%
CCC(=O)Nc1cccc(NC(=O)c2cccnc2)c1	335% (active)
C=CCn1c(-c2ccc(Cl)cc2)ccc(C#N)c1=O	2.85%
CCCCCCCC(=O)NC(Nc1ccccc1OC)C(Cl)(Cl)Cl (centres undefined)	-13.4%
O=C(c1ccc(Cl)nc1)N1CCN(S(=O)(=O)c2ccc3c(c2)OCCO3)CC1	2.83%
C[C@@H](Nc1nc(-c2ccccc2)nc2c1oc1ccccc12)C(=O)O	0.442%
Cc1nc(Nc2ccccc2F)c2nnn(Cc3ccccc3Cl)c2n1	61.6% (active)
CCCC1(C(=O)OC)NC(c2ccco2)C2C(=O)N(C)C(=O)C21 (centres undefined)	-13%
Cc1ccccc1Nc1c([N+](=O)[O-])ccc2nonc12	-7.83%
O=C(CCN1C(=O)/C(=C/c2cccs2)SC1=S)NNC(=O)c1cccc(O)c1	96.7% (active)
CC(C)(C)C1CCC(C(=O)Nc2cccnc2)CC1 (centres undefined)	5.13%
NC1=NC(=O)C(Cc2cccc(Cl)c2Cl)S1 (centres undefined)	-10%
COc1ccc(CCNC(=O)c2nnc(CS(=O)(=O)c3ccccc3)o2)cc1OC	6.35%
CC(C)N=C1CCCC1C(=S)SSC(=S)C1CCCC1=NC(C)C (centres undefined)	1.19%
CCOC(=O)c1ccc(NC(=O)c2ccc(NC(=O)C3CCCO3)cc2)cc1 (centres undefined)	2.03%
O=c1c2ccccc2nc(/C=C/c2ccc(F)cc2)n1-c1ccccc1O	-12.9%
Cc1ccc(CNC(=O)CSc2nnc3c(n2)[nH]c2ccc(F)cc23)cc1	18.4%
CCCCCCNCCn1cnc2c(N)ncnc21	2.79%
Cc1cc(NC(=O)CSc2nc(C(C)C)nc3sc4c(c23)CCC(C)C4)no1 (centres undefined)	2.72%
O=c1cc(CN2CCN(c3cccc(Cl)c3)CC2)c2cc3c(cc2o1)CCCC3	-4.83%
O=C1CC(Sc2ncn[nH]2)C(=O)N1c1ccccc1 (centres undefined)	3.68%

— PubChem BioAssay AID504720 (Sanford-Burnham Center for Chemical Genomics, 2011)
